Screening data deposited in PubChem by National Center for Advancing Translational Sciences (NCATS).
Tb PGK inh – blocks T. brucei phosphoglycerate kinase; PGK/GAPDH coupled, Kinase-Glo luminescence, 60 min; 0.043% of 380,000 active; P07378; AID 602233; Potency, µM (top dose mostly 57.5 µM), without a hit: top-dose activity change, negative = inhibition, most hits filed as inhibitors; active = well fitted inhibition curve with a large enough effect; inconclusive = small, poorly fitted or top-dose-only effect; inactive = no such curve, though single readings can be large or run the other way; also: potency is read from the fitted curve at half-maximal effect; nearly all actives have a fitted effect of over 60% in size
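Luminescent ATP detection (Kinase-Glo Plus) follows a 60-minute room-temperature incubation, with wells lacking PGK as controls. Buffer: 100 mM TEA (pH 7.6), 5 mM MgCl2, 0.01% Tween-20. Coupling enzyme GAPDH (100 nM final) supplies unstable 1,3-BPG in-well.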
Pin1 inh – blocks the human prolyl isomerase Pin1. 0.009% of 390,000 active. Q13526. Potency, µM (doses to about 115 µM), without a hit: top-dose activity, negative = inhibition, most hits filed as inhibitors. Pin1 FP peptide displacement, HiFluor488, 10 min. AID 504891; active = well fitted inhibition curve with a large enough effect in the polarisation, with a control signal flat, not every such curve was filed as active; inconclusive = small, poorly fitted or top-dose-only effect, or effect the other way, or a change in a side signal; inactive = no such curve, though single readings can be large or run the other way; the % refers to the polarisation; also: potency is read from the fitted curve at half-maximal effect
Target sequence (Q13526 whole entry, looked up): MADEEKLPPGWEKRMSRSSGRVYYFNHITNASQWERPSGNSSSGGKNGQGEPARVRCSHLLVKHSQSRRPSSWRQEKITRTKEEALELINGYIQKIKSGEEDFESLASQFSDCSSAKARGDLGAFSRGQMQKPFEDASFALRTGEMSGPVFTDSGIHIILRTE
PI5P4K alpha inh – PI5P4K alpha (human) kinase inhibition | 1.2% of 330,000 active | P48426 | AID 652105 | max response, % | PI5P4Kalpha enzyme, ADP-Glo luminescence, 60 min; stronger effect = lower value; active = max response of -50% or lower; inconclusive = between -30% and -50%; inactive = -30% or higher; also: value at the top dose of about 77 µM
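Controls without substrate or without enzyme flank wells where PI5P4Kalpha converts substrate using 5 microM ATP (final). Incubation lasts 60 minutes at room temperature; ADP formed is read by ADP-Glo luminescence.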
PI4K2A inh – PI4K2A (human) kinase inhibition. 0.13% of 420,000 active. activity change, negative = inhibition, % at 76.9 µM. purified PI4K2A, ADP-Glo luminescence, 1 h; stronger effect = lower value. AID 1346378; in the data active = activity change below about -50%; inconclusive = mostly about -30% to -49%;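 also: -100% = wells without enzyme as full effect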
Target sequence (Q9BTU6 whole entry, looked up): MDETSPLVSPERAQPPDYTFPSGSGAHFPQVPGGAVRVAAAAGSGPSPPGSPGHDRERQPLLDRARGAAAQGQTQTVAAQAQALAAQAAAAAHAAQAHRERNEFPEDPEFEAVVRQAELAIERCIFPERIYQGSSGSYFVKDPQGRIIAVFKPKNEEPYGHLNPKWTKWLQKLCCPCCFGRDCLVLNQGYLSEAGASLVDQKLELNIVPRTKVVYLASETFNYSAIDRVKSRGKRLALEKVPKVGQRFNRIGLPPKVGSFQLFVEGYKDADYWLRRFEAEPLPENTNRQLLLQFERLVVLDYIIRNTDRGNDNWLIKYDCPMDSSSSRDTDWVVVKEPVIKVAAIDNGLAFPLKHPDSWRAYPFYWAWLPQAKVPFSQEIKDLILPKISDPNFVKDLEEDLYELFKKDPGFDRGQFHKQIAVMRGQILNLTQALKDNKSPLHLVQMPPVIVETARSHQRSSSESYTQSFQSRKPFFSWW
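PI4K2A activity was measured by ADP-Glo luminescence: enzyme (4 ug/mL stock) and phosphatidylinositol (1.2 mM stock) in Tris pH 7.5/MgCl2/EGTA/Triton X-100 buffer were reacted with ATP (300 microM stock) for one hour at ambient temperature.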
An asterisk follows results filed as active; i = inactive; ? = inconclusive; . = no result shown; [ ] = dose if it differs, or a comment. Many of the other results were omitted from the sample, so hits are more common in it than they were. Unless noted, % is scaled to controls: 0 for no effect and ±100 for the full control effect.

SMILES	Tb PGK inh	Pin1 inh	PI5P4K alpha inh	PI4K2A inh
O=C(O)c1ccc2nc(-c3cc4cccc(O)c4oc3=O)[nH]c2c1	.	.	.	-54*
N#CC1=C(N)Oc2n[nH]c(-c3ccccc3)c2C1c1ccsc1 (centres undefined)	-4%	-5%	-65*	-3
COc1ccc(NS(=O)(=O)c2cccc(C(=O)NNC(=O)c3cccn3C)c2)cc1	-3%	?	-75*	-22
CCC(C)NC(=O)c1sc2nc(C)c(C(=O)Nc3ccc(C)cc3C)c(-c3ccc(NC(C)=O)cc3)c2c1N (centres undefined)	0%	27%	.	-2
C/C=C\C=C/C(=O)Nc1cccc(C2=NOC3(C2)C[C@H](C(N)=O)N(C(=O)CC)C3)c1 (some centres undefined)	-6%	14%	-4	-29
CCCc1ccc(OCC(=O)N2CCN(C(=O)COc3ccc(CCC)cc3OC)CC2)c(OC)c1	.	.	.	-2
O=C(Nc1ccc(Nc2ccccc2)cc1)c1ccc(Cl)cc1	0%	-3%	1	-16
COc1ccc(CNC(=O)C2CCCN(S(=O)(=O)N(C)c3ccc(F)cc3)C2)cc1OC (centres undefined)	0%	-5%	.	-1
O=[N+]([O-])c1cc(-c2nc(-c3cccnc3)no2)ccc1NCc1ccccc1	4%	-8%	.	-2
CN1CSC2=C(C#N)C(c3cccc(OCc4ccccc4)c3)CC(=O)N2C1 (centres undefined)	i	-14%	?	-2
CCOc1ccc(NC(=O)Cn2sc3nc(C)cc(C)c3c2=O)cc1	0%	10%	-71*	-2
C#C[C@]1(OC(C)=O)CC[C@H]2[C@@H]3CCC4=C/C(=N/O)CC[C@@H]4[C@H]3CC[C@@]21CC	.	.	.	-3
N#Cc1c(Nc2cccc(F)c2)sc2c(O)cc(=O)[nH]c12	-8%	?	-76*	-4
COC1=CC(=O)c2c(ccc3ncnc(N)c23)C1=O	?	.	-23	-58*
COc1ccc(/C=C2\C(=O)ON=C2c2ccccc2)cc1	-2%	-10%	-53*	-1
O=C1ON=C(c2ccccc2)/C1=C/c1ccc(OS(=O)(=O)c2ccccc2)cc1	-5%	?	-69*	1
Cc1c(C#N)c(O)n(CCO)c(=O)c1N=Nc1ccc(S(N)(=O)=O)cc1	-5%	19%	-20	-7
Cn1c2ccccc2c2c(C(=O)N3CCN(c4ccc(F)cc4)CC3)cn(C3CCCCC3)c(=O)c21	-9%	9%	.	0
Cc1ccc(/C=C2/SC(=O)NC2=S)o1	-11%	?	-93*	-10
CCN1CCN(CCCNC(=O)Cn2c(-c3cccs3)cc3cc(F)ccc32)CC1	0%	6%	.	1
O=C1C(Cl)=C(N2CCC(C(=O)O)CC2)C(=O)c2ccccc21	-14%	-10%	?	-15
O=C1CNC(=O)/C1=C/c1ccc(O)cc1	-2%	2%	.	-7
Cc1oc2c(CN(C)C)c(O)ccc2c(=O)c1-c1ccc2ccccc2n1	0%	-2%	.	0
O=c1cc(O)n(-c2ccccc2)c(=S)[nH]1	1%	4%	?	-17
O=C(Cn1sc2ccccc2c1=O)Nc1ccc(Br)cc1	-3%	.	-83*	-7
SMILES	Tb PGK inh	Pin1 inh	PI5P4K alpha inh	PI4K2A inh
O=C(NCCc1ccc(Cl)cc1)c1cccc(S(=O)(=O)N2CCCC2)c1	-1%	.	-10	0
O=S(=O)(c1ccccc1F)N1CCN(c2nc(-c3cccs3)nc3ccccc23)CC1	.	0%	.	.
O=C(CN1C(=O)CCC1=O)Nc1nc2c(F)cc(F)cc2s1	-4%	?	-8	4
CC(C)=CCc1cc([C@@H]2CC(=O)c3ccc(O)c(CC=C(C)C)c3O2)ccc1O	-11%	4%	-100*	-5
O=C(O)c1ccc(C(=O)c2ccc3c(c2)C(=O)N(Cc2ccco2)C3=O)cc1	2%	0%	-71*	-3
CCOc1ccc(/C=C2\SC(=S)NC2=O)cc1OC	1%	14%	-78*	1
CCOc1ccccc1NC(=O)COC(=O)/C=C/c1cccs1	1%	-1%	1	8
N=C1C2=C3Sc4ccccc4N3CCCC2=NN1c1cccc(S(=O)(=O)O)c1	-4%	2%	-53*	-5
Cc1ccc2nsnc2c1S(=O)(=O)Nc1cccc2cccnc12	.	4%	.	.
CC(CC(C#N)(c1ccccc1)C(C)C)N(C)C (centres undefined)	.	.	.	-4
Cc1ccc(NC(=O)c2cc3c([nH]c2=O)CC(C)(C)CC3=O)c(C)c1	i	1%	.	0
C=CC#CC[N+]1(CC#Cc2ccccc2)CCOCC1	i	39%	-82*	-1
CN(C)/C=C1\C(=O)N(c2ccc([N+](=O)[O-])cc2)N=C1c1ccccc1	-2%	-13%	7	-51*
COc1ccc(/C=C2\SC(N)=NC2=O)cc1	2%	18%	6	3
CCc1[nH]c(=S)c(C#N)c2c1CCCC2	-4%	2%	-52*	-5
O=C(Nc1ccccc1Sc1ccccc1)c1cnn2c1NC(=C1CC1)C=C2C(F)F	.	3%	.	.
CN(C)c1ccc(C=c2c3ccccc3n3c2cc(-c2ccccc2)[n+]3C)cc1	-16%	?	-51*	?
Cc1nc2scc(-c3ccccc3)c2c(=O)n1N=C1C=CC(=O)C=C1	i	-11%	-101*	-8
Cn1c(N)c(C(=O)COC(=O)c2cc(-c3ccco3)nc3ccccc23)c(=O)n(C)c1=O	-24%	.	-77*	?
NNc1nc2sc3c(c2c(=O)n1Cc1ccccc1)CCC3	2%	25%	-74*	-7
O=C1Cc2cc(S(=O)(=O)N3CCN(c4ccc(C(F)(F)F)cc4)CC3)ccc2N1	.	5%[230 µM]	.	.
CNC(=S)N(Cc1ccc(OC)cc1)Cc1cc2ccc(C)cc2[nH]c1=O	7%	-3%	-10	0
CC(C)n1c(=S)[nH]c2scc(-c3cccs3)c2c1=O	-3%	?	-82*	-23
CCOC(=O)N1CCC(Nc2ccc(Cl)cc2N)CC1	.	.	.	-1
Cc1cccc(C(=O)NC2=NC(c3ccc(Cl)cc3)CC(=O)N2)c1 (centres undefined)	i	?	.	3
Cc1cc(C)c2c(=O)n(CC(=O)NCCCN3CCN(c4ccccc4F)CC3)sc2n1	-7%	-1%	-77*	-2
Nc1[nH]n(-c2ccccc2)c(=O)c1N=Nc1ccccc1[N+](=O)[O-]	i	-9%	.	7
O=C(NNc1c2ccccc2nc2ccccc12)c1ccccc1O	-11%	?	-11	-5
CCC(=O)NC(c1cc(Cl)c2cccnc2c1O)c1cccn1C (centres undefined)	.	-5%	.	.
